Results on 56 sequences are retold here after paper PMC7819943, “Rice protein-binding microarrays: a tool to detect cis-acting elements near promoter regions in rice”.

Over roughly 68,000 sequences, “fluorescence intensity (a.u.)” has its median near 9,100; the highest 2% begin near 16,000. The sample as a whole holds a higher share of the highest values than the screen did.

Chain of OsWRKY34 (Q0JBA9 entry or part of it): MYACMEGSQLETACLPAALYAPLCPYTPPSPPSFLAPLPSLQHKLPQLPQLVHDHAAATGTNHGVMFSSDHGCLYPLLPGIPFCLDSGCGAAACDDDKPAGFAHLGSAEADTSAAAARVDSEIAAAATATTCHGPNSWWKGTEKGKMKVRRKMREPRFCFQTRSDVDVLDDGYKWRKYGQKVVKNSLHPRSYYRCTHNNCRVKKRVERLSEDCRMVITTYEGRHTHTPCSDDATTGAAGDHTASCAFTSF

In the test the target is OsWRKY34 (Oryza sativa, UniProt Q0JBA9 1-250). The test can be described thus: protein-binding microarray (RPBM); PBS, 2% BSA, 51.3 ng/ul salmon testes DNA, 50 uM zinc acetate, 200 nM TF, 25 C, 1 h; high values mean tight binding. Conditions: protein: recombinant; tags: N-terminal polyhistidine and DsRed monomer fusion (pET32a); label: CyDye5-dUTP incorporated in the synthesized complementary strand; 3' TTTTT single-stranded linker to array surface; dsDNA, one strand shown. Put shortly:
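Transcription factors were made in E. coli BL21-CodonPlus as N-terminal fusions to a polyhistidine tag and DsRed, then purified on Ni–NTA. After primer extension with Cy5-dUTP and blocking with 2% BSA, a custom Agilent array was exposed for 1 h at 25 °C to 200 nM protein in PBS, 2% BSA, salmon testes DNA and 50 µM zinc acetate. Washed arrays were scanned on an Axon 4000B, and the binding signal is per-feature fluorescence intensity in arbitrary units.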
Take “GTCCTGCTACGCATACTCTCCCCTCTGACTCTTTGCGCCACGGAGTCACCTAGTGCAG”: the binding signal was 8250 fluorescence intensity (a.u.).

Take “GGTCCATCACTCCAAGGTCAGTGCTTTTTTATTTACTCTACGGAGTCACCTAGTGCAG”: the binding signal is 14600 fluorescence intensity (a.u.). For “AATAAGACGAAAAGTCAAACGTTTGTCAAAAAGTCAACGGCGGAGTCACCTAGTGCAG”, the binding signal is 8290 fluorescence intensity (a.u.). The result for “CCAAGGGTGGGGCCTCTCGTCGTCTCGTCTCCTCTCGTCTCGGAGTCACCTAGTGCAG” reads 20400 fluorescence intensity (a.u.); that for “TACTCCTCGTCATTTTGGTTTTGGTTTTGGTTTGGGTGGTCGGAGTCACCTAGTGCAG”, 10400 fluorescence intensity (a.u.). Turning to “CGGGCGGGTCAAGGTCTCCTCCTCTCTCGTCGGCGACCTCCGGAGTCACCTAGTGCAG”, the binding signal was 10900 fluorescence intensity (a.u.). Turning to “GACTAATAGCTTCAGTTTTGCATGCGATGGCCACTCAAATCGGAGTCACCTAGTGCAG”, the binding signal is 10100 fluorescence intensity (a.u.). The value for “TTCAGTTTTCACTTCATTATTTTGCCGTTTCTCTTTGACCCGGAGTCACCTAGTGCAG” was 12300 fluorescence intensity (a.u.); that for “GCTCCTCGTCGCCACCGATCCCCGCCGCCGGCTTGCCTCACGGAGTCACCTAGTGCAG” was 9340 fluorescence intensity (a.u.). The value for “ACCACTCCACGCGCCTATATCACCACACGTCACGCTTCCACGGAGTCACCTAGTGCAG” was 16700 fluorescence intensity (a.u.); that for “CACCACCCCGGCCGCTTCCGCCACTTCACTCCACTCCACACGGAGTCACCTAGTGCAG” was 13200 fluorescence intensity (a.u.). Turning to “CACCACACGTCACGCTTCCACCTCCACCTCCACCTCACTGCGGAGTCACCTAGTGCAG”, the binding signal was 11900 fluorescence intensity (a.u.). The result for “CGCGCCCACCAGTCCACTCACGCGGTCACTCTCCTCCAGTCGGAGTCACCTAGTGCAG” reads 8140 fluorescence intensity (a.u.); that for “ATCACACGCTGCACCTCTCCCGCGCCCACCAGTCCACTCACGGAGTCACCTAGTGCAG”, 18500 fluorescence intensity (a.u.). For “CCACTCACCACGCGCGCTGCCCGCTTGCCTCCTCTGCCCACGGAGTCACCTAGTGCAG”, the binding signal is 10200 fluorescence intensity (a.u.). Regarding “ACGCTGTTGTAATTCCAGATGTTGGTCAGTAGTCATTACTCGGAGTCACCTAGTGCAG”, the binding signal is 10700 fluorescence intensity (a.u.).

On to “CGGGGAGTCGTTGCTGTTCTTGTTCTTGGTCGAGGTTGAGCGGAGTCACCTAGTGCAG”, for which the binding signal was 14500 fluorescence intensity (a.u.).

On to “TCAGCAATCTCTCTTTCTACTAGGGTCTCTTCTACCAGCGCGGAGTCACCTAGTGCAG”, for which the binding signal is 8070 fluorescence intensity (a.u.). Regarding “TTGACCACCAAGCTCCTGCTTCTTGCAATCTTGATCGATACGGAGTCACCTAGTGCAG”, the binding signal is 9170 fluorescence intensity (a.u.).

For the sequence “ATCCTCATATCGTGTATCCGTATTCGTATCCCCGTATTTGCGGAGTCACCTAGTGCAG”, the binding signal is 8230 fluorescence intensity (a.u.). For the sequence “CTGCACCTAAAGCCTTTCAGAAAACTTTTCACCCTGTCAACGGAGTCACCTAGTGCAG”, the binding signal was 8740 fluorescence intensity (a.u.). The value for “CACTAATTGATCAATTGCACAACAAATTGCTTGAATAACGCGGAGTCACCTAGTGCAG” was 65500 fluorescence intensity (a.u.); that for “TCAACCATAATCACTAGTGTCACAAACACCTTGAAATTCACGGAGTCACCTAGTGCAG” was 8120 fluorescence intensity (a.u.). Turning to “ACATCAACACACCATCACTCGCACAAAACACACTAATAAACGGAGTCACCTAGTGCAG”, the binding signal is 8440 fluorescence intensity (a.u.). “AGAATGTTATACGGCGCTCGATCTATTATTCCGCACTCTACGGAGTCACCTAGTGCAG”: the binding signal is 8130 fluorescence intensity (a.u.).

On to “TCTCCGTTGTAATATGTTCTTTGTCCTCGATGTGTTTCCGCGGAGTCACCTAGTGCAG”, for which the binding signal was 11400 fluorescence intensity (a.u.). On to “GTTTTACTAGTGAATTTTCTTTTCTTTGCTTCGTTTAATGCGGAGTCACCTAGTGCAG”, for which the binding signal was 8930 fluorescence intensity (a.u.). In the case of “GATGTACTGAACTGTTTTTTTTTTCGTTTTTAATTTCTAGCGGAGTCACCTAGTGCAG”, the binding signal was 8550 fluorescence intensity (a.u.). As for “AATTTCGTTTTTAATACGCCCAGTGAAATTTGCTGTCTAGCGGAGTCACCTAGTGCAG”, the binding signal was 17500 fluorescence intensity (a.u.). The value for “TCTCGCCACCTTCGCCTCCATCTCATCGACCGCCCACTTCCGGAGTCACCTAGTGCAG” was 12800 fluorescence intensity (a.u.); that for “ATGACTTTAATATGTTAGCTTTTCATGCATGTGTCAATTTCGGAGTCACCTAGTGCAG” was 8700 fluorescence intensity (a.u.); that for “TCATAATGCATCAATCTATTACTTTAGCTATCTATTTATACGGAGTCACCTAGTGCAG” was 9530 fluorescence intensity (a.u.). As for “GCATATAATTAGTTTACCATGGCTTTAATCAATCATATGCCGGAGTCACCTAGTGCAG”, the binding signal is 29300 fluorescence intensity (a.u.). The result for “GCAACGCCGCCGTTTTCTTCGCCTCTCACAGAGACGACTCCGGAGTCACCTAGTGCAG” reads 9200 fluorescence intensity (a.u.); that for “AGCCATCTATCACCATGGCTGAAGCCATGTTATATATATCCGGAGTCACCTAGTGCAG”, 8560 fluorescence intensity (a.u.). “ATTCGTTCTGGTTTTCTTCGGGGTTTATTGATTCACGCGACGGAGTCACCTAGTGCAG”: the binding signal was 18200 fluorescence intensity (a.u.). The result for “ATCACTTTATGCGCACTTTTCTTTGACGCCTTCCACAATTCGGAGTCACCTAGTGCAG” reads 9560 fluorescence intensity (a.u.); that for “ACTTCTACCTTTCGTTTTTCCACGCGCATATGCTTTTTGACGGAGTCACCTAGTGCAG”, 20300 fluorescence intensity (a.u.). “TCCCACCTTCCGCTCGTTTTTCTTGAGCATATGCTTCTCACGGAGTCACCTAGTGCAG”: the binding signal was 10100 fluorescence intensity (a.u.).

“TTCTTTTCTTTTTCTTTTTCGTTTTCTTCTTATTCTTTTTCGGAGTCACCTAGTGCAG”: the binding signal was 12900 fluorescence intensity (a.u.). The value for “CTTCACTCTTGATTCAAAAGGTTTTATTTTTTTTTCTGGTCGGAGTCACCTAGTGCAG” was 8530 fluorescence intensity (a.u.). For the sequence “GGGGTTCGTTTTGTTTCTTGACACACGCTTGAGTCTTATTCGGAGTCACCTAGTGCAG”, the binding signal is 16900 fluorescence intensity (a.u.). The result for “TTCGGGTTTTTTTTTTGTTTATTTTGTCTTTCGCTTTTCACGGAGTCACCTAGTGCAG” reads 14900 fluorescence intensity (a.u.); that for “TTTTTGGGGTTTTCTCTTCTTGATTGATTCGTTCTTGGCGCGGAGTCACCTAGTGCAG”, 13100 fluorescence intensity (a.u.). For the sequence “TCTTCTGAGTTCTTGTGTTTTCATACGTGCCAATCAAATGCGGAGTCACCTAGTGCAG”, the binding signal was 8310 fluorescence intensity (a.u.).

Take “ACCTTCGGTGTACTTTTTCCTTAGTCTGCCGGCTTATTTACGGAGTCACCTAGTGCAG”: the binding signal was 9490 fluorescence intensity (a.u.). The result for “GACAATTACTTAGTCCTCACCTACCGTCGACCTCACACGTCGGAGTCACCTAGTGCAG” reads 10200 fluorescence intensity (a.u.); that for “TTCAGAGTATTGTGATCCTTAAATCGAACCGTTGACTCTACGGAGTCACCTAGTGCAG”, 9490 fluorescence intensity (a.u.); that for “AGCAGTTGTATTGTTGTGAAATTTAATTTGCTCTTTGACCCGGAGTCACCTAGTGCAG”, 8200 fluorescence intensity (a.u.). As to “TCTTGTTCATTTCTCTCTTGCTCCGGCTCGCCTCGCATCGCGGAGTCACCTAGTGCAG”, the binding signal was 8300 fluorescence intensity (a.u.). “GGTAGACGGCGTCGTACCCGTCCTCCTCGCCGGACCGCATCGGAGTCACCTAGTGCAG”: the binding signal was 8840 fluorescence intensity (a.u.).

On to “TAATGTATGACGCCGTTGACTTTTTAACTAACGTTTGACCCGGAGTCACCTAGTGCAG”, for which the binding signal was 28700 fluorescence intensity (a.u.). The result for “TAATGTATGACGCCGTTGACTTTTTGATTAACGTTTGACCCGGAGTCACCTAGTGCAG” reads 34800 fluorescence intensity (a.u.); that for “TTTTAATGTATGACGCCGTTGACTTTTTATACGTTTGACCCGGAGTCACCTAGTGCAG”, 32200 fluorescence intensity (a.u.); that for “TTGTATGATGCCGTTGATTTTTTTTGTCTAACGTTTAACCCGGAGTCACCTAGTGCAG”, 8360 fluorescence intensity (a.u.).

As for “TAATGTATAACGCCGTTAACTTTTTAACAAACGTTTGACCCGGAGTCACCTAGTGCAG”, the binding signal was 8430 fluorescence intensity (a.u.).
